# In PubChem BioAssay AID1159580 (chemical genetic matrix, 2015):
# Among all 5,500 compounds or so, about 2,000 (36%) were called active. Another 18% or so got no clear call; they are omitted. The list shows a part of the results. A number with no mark means an inactive call. No stated cut-off is given here; in the data, active means normalized growth mostly below about 0.91 (no sharp cut-off); inconclusive means no clear call, values can overlap the other calls; inactive means mostly above about 0.92.
# Experiment: chemical genetic growth profiling, strain panel (AID 1159580);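 further: tested at 20 µM; growth read once vehicle control cultures reached saturation at 30 °C; 1 = growth at the plate median or of vehicle wells; lower values mean less growth of the strain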
# Details: S. cerevisiae deletion strains, growth OD
smiles,measurement,setting,value
CC1CCc2c(sc3ncnc(Sc4ccccc4)c23)C1 (stereo unspecified),normalized growth,"locus YAR019C, strain CDC15, hits give low values",0.992
same,normalized growth,"locus YBL105C, strain PKC1, hits give low values",0.972
same,normalized growth,"locus YBR135W, strain CKS1, hits give low values",0.979
same,normalized growth,"locus YBR136W, strain MEC1, hits give low values",0.978
same,normalized growth,"locus YBR160W, strain CDC28, hits give low values",0.983
same,normalized growth,"locus YDL017W, strain CDC7, hits give low values",0.981
same,normalized growth,"locus YDL028C, strain MPS1, hits give low values",0.978
same,normalized growth,"locus YDL101C, strain DUN1, hits give low values",0.978
same,normalized growth,"locus YDL108W, strain KIN28, hits give low values",0.976
same,normalized growth,"locus YDL132W, strain cdc53, hits give low values",0.977
same,normalized growth,"locus YDL214C, strain PRR2, hits give low values",0.945
same,normalized growth,"locus YDR052C, strain DBF4, hits give low values",0.98
same,normalized growth,"locus YDR054C, strain cdc34, hits give low values",0.981
same,normalized growth,"locus YDR226W, strain ADK1, hits give low values",0.979
same,normalized growth,"locus YDR477W, strain SNF1, hits give low values",0.952
same,normalized growth,"locus YER123W, strain YCK3, hits give low values",0.926
same,normalized growth,"locus YER133W, strain GLC7, hits give low values",0.956
same,normalized growth,"locus YFL009W, strain cdc4, hits give low values",0.983
same,normalized growth,"locus YFL029C, strain CAK1, hits give low values",0.987
same,normalized growth,"locus YFR003C, strain YPI1, hits give low values",0.977
same,normalized growth,"locus YFR019W, strain FAB1, hits give low values",0.966
same,normalized growth,"locus YFR028C, strain CDC14, hits give low values",0.975
same,normalized growth,"locus YGR040W, strain KSS1, hits give low values",0.937
same,normalized growth,"locus YGR052W, strain FMP48, hits give low values",1
same,normalized growth,"locus YGR092W, strain DBF2, hits give low values",0.991
same,normalized growth,"locus YHR030C, strain SLT2, hits give low values",1.19 [resistant] (active)
same,normalized growth,"locus YHR079C, strain IRE1, hits give low values",1.11
same,normalized growth,"locus YHR082C, strain KSP1, hits give low values",1.06
same,normalized growth,"locus YHR205W, strain SCH9, hits give low values",0.992
same,normalized growth,"locus YIL147C, strain SLN1, hits give low values",0.977
same,normalized growth,"locus YJL095W, strain BCK1, hits give low values",0.996
same,normalized growth,"locus YJL128C, strain PBS2, hits give low values",0.94
same,normalized growth,"locus YJL157C, strain FAR1, hits give low values",0.962
same,normalized growth,"locus YJR016C, strain ILV3, hits give low values",0.984
same,normalized growth,"locus YJR066W, strain TOR1 (second series), hits give low values",0.948
same,normalized growth,"locus YJR066W, strain TOR1, hits give low values",1.09
same,normalized growth,"locus YKL048C, strain ELM1, hits give low values",0.966
same,normalized growth,"locus YKL067W, strain YNK1, hits give low values",0.948
same,normalized growth,"locus YKL101W, strain HSL1, hits give low values",0.931
same,normalized growth,"locus YKL193C, strain SDS22, hits give low values",0.983
same,normalized growth,"locus YKL203C, strain TOR2, hits give low values",1.04
same,normalized growth,"locus YLR113W, strain HOG1, hits give low values",0.886
same,normalized growth,"locus YLR133W, strain CKI1, hits give low values",0.946
same,normalized growth,"locus YLR403W, strain SFP1, hits give low values",0.968
same,normalized growth,"locus YML070W, strain DAK1, hits give low values",0.936
same,normalized growth,"locus YMR001C, strain CDC5, hits give low values",0.984
same,normalized growth,"locus YMR205C, strain PFK2 (second series), hits give low values",0.95
same,normalized growth,"locus YMR277W, strain FCP1, hits give low values",0.98
same,normalized growth,"locus YNL006W, strain LST8, hits give low values",0.99
same,normalized growth,"locus YNL020C, strain ARK1, hits give low values",0.943
same,normalized growth,"locus YNL161W, strain CBK1, hits give low values",0.98
same,normalized growth,"locus YNL183C, strain NPR1, hits give low values",1.03
same,normalized growth,"locus YNL207W, strain RIO2, hits give low values",0.976
same,normalized growth,"locus YNL222W, strain SSU72, hits give low values",0.989
same,normalized growth,"locus YNL307C, strain MCK1 (second series), hits give low values",0.969
same,normalized growth,"locus YOL078W, strain AVO1, hits give low values",0.976
same,normalized growth,"locus YOL136C, strain PFK27, hits give low values",0.913
same,normalized growth,"locus YOR061W, strain CKA2, hits give low values",0.935
same,normalized growth,"locus YOR119C, strain RIO1, hits give low values",1.02
same,normalized growth,"locus YOR231W, strain MKK1, hits give low values",0.925
same,normalized growth,"locus YOR329C, strain SCD5, hits give low values",0.983
same,normalized growth,"locus YPL031C, strain PHO85, hits give low values",0.945
same,normalized growth,"locus YPL153C, strain RAD53, hits give low values",0.941
same,normalized growth,"locus YPL204W, strain HRR25, hits give low values",0.92
same,normalized growth,"locus YPL209C, strain IPL1, hits give low values",0.982
same,normalized growth,"locus YPL256C, strain CLN2, hits give low values",1.02
same,normalized growth,"locus YPR025C, strain CCL1, hits give low values",0.982
same,normalized growth,"locus YPR106W, strain ISR1, hits give low values",0.984
same,normalized growth,"locus YPR111W, strain DBF20, hits give low values",0.96
same,normalized growth,"strain NNK1, hits give low values",0.981
same,normalized growth,"strain TSCII, hits give low values",0.979
